TDP-43 yeast inh = rescues yeast growth from TDP-43 toxicity | Potency, µM (series often up to 46.1 µM), without a hit: at the highest dose growth rescue (activation), hits mostly activators | 1.8% of 410,000 active | TDP-43 expressing yeast growth rescue, BacTiter-Glo, 24 h | AID 652104; note: % of control where 0% means no effect; nearly all actives have a fitted effect of over 50% in size
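Readout is BacTiter-Glo luminescence of cell growth, so inhibitors register as activators. TDP-43-expressing yeast at OD600=0.02 in galactose medium, after raffinose pregrowth to mid-log, were incubated with compound for 24 hr at 30 deg C.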
aSyn rescue = rescues yeast growth from alpha-synuclein toxicity | Yeast expressing alpha-synuclein, growth rescue, BacTiter-Glo, 24 h | Potency, µM (doses to about 46.1 µM), inactives show top-dose growth rescue (activation), most hits filed as activators | 0.14% of 370,000 active | AID 652106; note: % of control where 0% means no effect; nearly all actives have a fitted effect of over 65% in size
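Readout is rescue of growth in alpha-synuclein-expressing yeast, so inhibitors of toxicity appear as activators. Growth after 24 hr at 30 deg C in galactose medium is quantified by luminescence.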
FUS suppressor = suppressors of FUS proteinopathy in yeast | 0.24% of 390,000 active | Potency, µM (titrated, usually from 76.6 µM), most hits filed as activators | AID 1347120 | S. cerevisiae FUS-expressing, growth rescue, OD600, 24 h;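 note: plate controls were DMSO vehicle for no effect and reference control for full effect; nearly all actives have a fitted effect of over 55% in size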
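Absorbance at 600 nm, taken 24hr after compound addition, measured rescue of FUS-yeast growth at 30C. Induction used 2% galactose with seeding at OD 0.005. Controls: CP55940 from 92uM final, DMSO only.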
Abeta yeast res = restores growth of yeast expressing A-beta42 peptide. yeast expressing A-beta42, growth rescue, OD600, 48 h; response scale: 0% DMSO, 100% iron-clioquinol control. Potency, µM (doses to about 46.1 µM), most hits filed as activators. 0.063% of 410,000 active. AID 1347071; note: nearly all actives have a fitted effect of over 55% in size
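Growth rescue measured by 600 nm absorbance after 48 h yeast culture at 30 C with compound. Values normalized between DMSO and an equimolar ferric chloride plus clioquinol control.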
Starred values were filed as active, the others as inactive; i = inactive; ? = inconclusive; . = no result shown; [ ] = dose if it differs, or a comment. This is a sample that favours compounds with a hit; in the whole collection about 2.1% have one here. Calls come from the whole dose curve; as a rule, active = well fitted curve in the direction sought with a large enough effect; inconclusive = small, poorly fitted or top-dose-only effect, or another doubt; inactive = no such curve, though single readings can be large; an effect the other way counts as inactive or inconclusive. Potency is the fitted concentration of half-maximal effect.

SMILES | TDP-43 yeast inh | aSyn rescue | FUS suppressor | Abeta yeast res
CC(C)(C)c1ccc(-c2nnc3n2N=C(c2ccc(Cl)cc2)CS3)cc1 | . | . | i | .
CCc1nnc(NC(=O)c2nc(S(=O)(=O)Cc3cccc(C)c3)ncc2Cl)s1 | 11µM* | 17% | i | i
Cc1cc(C)c(S(=O)(=O)NCc2csc(-c3ccccc3)n2)c(C)c1 | ? | . | i | i
CSc1nc2ncc3c(n2n1)CC1c2ccccc2CCN1C3=O (configuration not stated) | 16µM* | . | i | i
COc1ccc(S(=O)(=O)Nc2cccc3c2O[C@H](CN(C)S(=O)(=O)c2ccccc2)[C@@H](C)CN([C@H](C)CO)C3=O)cc1 | 8% | -2% | 16µM* | i
O=[N+]([O-])c1cccc(-c2nc(NCc3ccccc3)c3ccccc3n2)c1 | 9% | -2% | . | i
N/C(Cc1ccc([N+](=O)[O-])cc1)=N\OC(=O)c1cccc(Br)c1 | -93% | -73% | i | i
COc1ccc(S[C@]2(C(=O)NCc3ccccc3)CC(=O)N[C@@H]2c2ccc(OC)cc2)cc1 | . | . | i | .
O=c1sc2ccccc2n1CCOc1ccccc1 | 11µM* | 0% | i | i
Cc1ccc(C2CC(=O)Nc3c2ccc2ccccc32)cc1[N+](=O)[O-] (configuration not stated) | 25µM* | 11% | i | i
Cc1nc(Nc2ccccc2)sc1C(=O)c1ccccc1 | -15%[1.82 µM] | -7% | i | i
O=C(CN1N=C(c2ccc(Cl)cc2)CCC1=O)NCCc1ccc(Cl)cc1 | 22µM* | . | ? | ?
COc1ccccc1C(=O)Nc1nnc(-c2ccc3c(c2)CCCC3)o1 | 18µM* | ? | ? | i
Cc1cccc(CSc2cccc3cccnc23)c1 | 18µM* | 2% | i | i
O=C(COC(=O)c1cc([N+](=O)[O-])ccc1N1CCOCC1)c1ccccc1 | 20µM* | 5% | i | i
CC1CCCN(c2ncnc3c2cnn3-c2ccc(Cl)cc2)C1 (configuration not stated) | 14µM* | -1% | i | i
CC12CCC(O)CC1=CCC1C2CCC2(C)C1CCC21CCC(=O)O1 (configuration not stated) | 30% | 2% | . | i
O=C(CSc1ccc(-c2ccccn2)nn1)Nc1ccc(F)c(F)c1 | 13µM* | 2% | i | i
c1ccc(N2CCN(Cc3nc4ccccc4[nH]3)CC2)nc1 | -5% | -8% | i | i
COc1cccc(/C=C/c2nc(C#N)c(N3CCCCC3)o2)c1 | 16µM* | . | i | i
CCOc1ccccc1C(=O)Nc1cccc(-c2ccc(N3CCOCC3)nn2)c1 | 16µM* | 7% | i | ?
CCS(=O)(=O)NCCc1csc(-c2cccnc2)n1 | ? | 0% | i | i
CC(C)CN1CN2Cc3cc(F)ccc3C2CS1(=O)=O (configuration not stated) | . | . | i | .
Cc1sc(-n2c(C)cc(/C=C3\SC(=S)NC3=O)c2C)c(C#N)c1C | -30% | 12% | 16µM* | i
Cc1cc(C(=O)CSc2nnnn2C)c(C)n1C1CC1 | 5% | 6% | i | i
SMILES | TDP-43 yeast inh | aSyn rescue | FUS suppressor | Abeta yeast res
CC(=O)Nc1ccc(NC(=O)c2ccc(-c3c(C)noc3C)c3ccoc23)cc1 | 17% | 3% | i | i
Cc1nc(N2CCCCC2)sc1C(=O)c1ccc(SCCO)c([N+](=O)[O-])c1 | 35µM* | 26% | i | i
Cn1nc(C(=O)NCc2cccc(Cl)c2)c2c1-c1ccccc1SC2 | 20µM* | . | i | i
COc1ccc(CNC(=O)c2cccc3c(-c4cccnc4)coc23)cc1OC | 23% | 15% | i | i
CC(C)CNC(=O)OCc1cn(Cc2cccc(F)c2F)nn1 | . | . | i | .
COCCN(Cc1cccs1)S(=O)(=O)c1cc(-c2cc(C)no2)ccc1C | 35µM* | . | i | i
CCOC(=O)c1cnc(-n2nc(C)cc2C)[nH]c1=O | ? | 22µM* | i | ?
COc1ccc([C@H]2CC(=O)C=C(c3ccc(OC)cc3OC)C2)cc1 | 0% | 12% | ? | i
COc1ccc(N2CCC(CNC(=S)Nc3ccc(C)cc3C)C2)cc1 (configuration not stated) | ? | -20% | ? | 22µM*
CC(C)(C)C1=NN=C2c3ccccc3C(=O)C21 (configuration not stated) | 16µM* | -15% | i | i
CCOC(=O)[C@H]1[C@H]2COc3ccc(Cl)cc3[C@@H]2N2C(=O)c3cc(Cl)ccc3NC(=O)[C@@]12C | 8% | -5% | i | 3.5µM*
COc1ccc(N(Cc2ccccc2)C(=O)c2nc(S(C)(=O)=O)ncc2Cl)cc1 | 0% | . | i | i
Cc1ccc(NC(=O)COC(=O)c2cc(Cl)ccc2[N+](=O)[O-])c(C)c1 | 7% | 1% | . | i
CNC(=O)c1ccc(Nc2nc(-c3ccccc3)nc3ccccc23)cc1 | 0% | 12% | i | i
CC(=O)N1CCN(c2nc(CC(C)C)c3c(c2C#N)CCC3)CC1 | 22% | 7% | i | i
COc1ccc2oc(C)c(C(=O)c3ccc([N+](=O)[O-])cc3)c2c1 | 22µM* | 8% | . | i
Cc1nc(C(=O)Nc2cc(F)cc(Cl)c2)sc1C1(C)CC(c2ccccc2)=NO1 (configuration not stated) | 13µM* | 1% | ? | i
O=C1CSc2ccc(C(=O)N3CCCC(C(=O)N4CCN(c5ccc(F)cc5)CC4)C3)cc2N1 (configuration not stated) | . | . | i | .
Cc1ccccc1N(C)S(=O)(=O)c1nnc(NC(=O)C(C)C)s1 | 19% | . | i | i
CCCCn1c(N)c(-c2nc3ccccc3s2)c2c([N+](=O)[O-])nn(CC)c(=O)c21 | -11% | 2% | i | i
Fc1ccc(NC(=S)Nc2nccs2)cc1 | 22µM* | -12% | i | ?
COCCN(CCOC)c1ncnc2c1c(-c1ccccc1)cn2-c1ccc(C)c(Cl)c1 | 25µM* | . | i | i
CC(C)[C@@H]1CC[C@@H](C)C[C@@H]1P(=O)(c1ccccc1)c1ccccc1 | . | 2% | . | .
COc1cccc(CNS(=O)(=O)c2cc(Br)ccc2Br)c1 | 18µM* | ? | i | i
Cc1c(Cl)cccc1NC(=S)Nc1ccccn1 | 24% | 1% | i | i
CCOC(=O)CCCNC(=O)OCCCN1CCC2(CCC(c3ccccc3)CC2)C1=O (configuration not stated) | . | . | i | .
Cc1ccc(CCNS(=O)(=O)c2ccc3c(c2)CCN3C(=O)CCC(=O)O)cc1 | -3% | . | i | i
O=[N+]([O-])c1nn(-c2ccc3c(c2)OCCO3)n(O)c1=Nc1ccccc1 | 11µM* | -16% | i | i

Source: PubChem (National Center for Advancing Translational Sciences (NCATS))
